Compound activity from PubChem.
An excerpt weighted towards active compounds, which were near 2.2% of everything screened.
MITF TRPM1 inh: MITF TRPM1 promoter inhibition in SK-MEL-5 cells; 0.83% of 330,000 active; AID 488899; inhibition, % at 12.5 µM; SK-MEL-5 TRPM1 promoter luciferase, 24 h;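 active means mean inhibition across replicates of 60% or more, whatever share of single replicates reaches that level; inconclusive means some that reach 60%, reason not given; inactive means mean inhibition across replicates below 60%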
PAX8 inh HTS: lowers PAX8-driven luciferase in RMG-I cells | RMG-I TPO-luciferase reporter, SteadyGlo, 24 h | inhibition, % at 12.6 µM | 1.2% of 360,000 active | AID 652154;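 active means mean replicate inhibition at least 60% with every replicate also reaching 60%; inconclusive means only one of the two criteria is met; inactive means mean below 60% and not all replicates reaching 60%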;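 further: luciferase light reporting Pax8 driven TPO promoter activity; plate controls were median of neutral control wells for no effect and mitoxantrone controls for full effect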
Shn3 3UTR inh: inhibitors of Schnurri-3 3'UTR reporter in osteoblasts; 0.52% of 360,000 active; Clone20 osteoblast Shn3 3'UTR firefly luciferase, 24 h; inhibition, % at 12.5 µM;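 active means mean inhibition of at least 75% with every replicate also reaching 75%; inconclusive means mean inhibition at least 75% but some replicate below; inactive means mean inhibition below 75%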;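 further: 0% = median of neutral control wells and 100% = pilot-screen positive control compound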
EWS-Fli block: EWS/Fli transcriptional activity inhibition. A673 NR0B1-luciferase reporter, viability-normalised. inhibition, % at 12.6 µM. 0.67% of 350,000 active;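 active means mean inhibition of at least 50% after viability correction, with every replicate also passing that limit; inconclusive means mean reaches 50% but only one of two replicates passes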;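 further: firefly luciferase signal divided by Alamar Blue viability fluorescence both relative to DMSO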
LGR2 inh: blocks bursicon-induced cAMP signaling via Drosophila LGR2; inhibition, % at 9.99 µM; 0.35% of 380,000 active; HEK293 LGR2, CRE-luciferase, bursicon-stimulated, 4 h; AID 720647;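 active means drop in luminescence signal, shown as inhibition above about 50% in the replicate tests, limit read from the data, passing the limit was not always enough; inconclusive means probably only some replicates passing the limit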;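 further: agonist challenge used bursicon conditioned medium at about half maximal strength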
LMP1 NFkB inh: reduces LMP1-driven NF-kappaB luciferase signal | 0.69% of 350,000 active | inhibition, % at 12.5 µM | LMP1-induced NF-kappaB luciferase reporter cells, luminescence; in the data active means inhibition above about 41%; inconclusive means no clear call, values can overlap the other calls;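 further: 0% = neutral control wells and 100% = reference inhibitor control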
Active calls of the source: *; ? = inconclusive; . = no result shown.

SMILES | MITF TRPM1 inh | PAX8 inh HTS | Shn3 3UTR inh | EWS-Fli block | LGR2 inh | LMP1 NFkB inh
O=C(C[C@@H]1C=C[C@@H](NC(=O)CN2CCOCC2)[C@H](CO)O1)NC1CCC1 | . | 9.7 | . | -3.1 | 8.2 | .
O=C(Nc1ccc(F)cc1)N1CC(=O)N2[C@H](CO)[C@H](c3ccc(-c4ccccc4)cc3)[C@H]2C1 | . | 12.4 | . | 14.0 | -1.0 | .
C[C@H](CO)N1C[C@H](C)[C@H](CN(C)C)Oc2cc(C3=CCCCC3)ccc2S1(=O)=O | . | . | . | 4.6 | -0.6 | .
CCNC(=S)NNC(=O)c1cc(-c2ccc(OCC)cc2)nc2ccccc12 | 22.2 | . | 8.1 | 71.2* | 89.5* | 57.0*
C/C(=N\NS(=O)(=O)c1ccc(C)c([N+](=O)[O-])c1)c1cccs1 | 1.4 | 11.2 | -23.8 | -5.7 | -14.6 | -4.2
O=C(Oc1c(CN2CCOCC2)cc(Cl)c2cccnc12)c1cccs1 | 69.2* | 71.3* | 45.1 | 27.3 | 12.3 | 3.9
CCCC(=O)Nc1ccc2c(c1)C(=O)N(C)[C@H]1CC[C@@H](CC(=O)NCc3ccccc3Cl)O[C@H]1CO2 | . | 11.2 | . | 8.0 | 11.3 | .
O=C(C[C@@H]1CC[C@@H]2[C@H](COC[C@H](O)CN2C(=O)Nc2ccc(Cl)c(Cl)c2)O1)NCc1ccc(Cl)c(Cl)c1 | . | 9.1 | . | 2.0 | 7.8 | .
O=S(=O)(c1ccc(Br)cc1Cl)N1CCN(CCO)CC1 | 2.7 | 0.6 | -15.5 | 4.1 | 8.1 | -8.4
CC(C)C[C@H](NC(=O)c1[nH]cnc1C(=O)N[C@H](C)c1ccccc1)C(=O)OC(C)(C)C | 9.2 | 28.7 | 31.3 | 6.2 | 2.3 | -16.4
COc1ccc(-c2ccc(C3[C@@H]4CN(S(=O)(=O)c5cccc(C)c5)C[C@H]3N4)cc2)cc1 (some centres not stated) | . | -3.6 | . | -5.4 | -25.1 | .
O=C(c1cccnc1)N1CC(=O)N2[C@H](CO)[C@@H](c3ccc(/C=C/c4ccccc4)cc3)[C@@H]2C1 | . | -1.4 | . | 1.8 | 8.8 | .
COc1ccc(/C=N/Nc2nnc(C)n2N)cc1OC | 11.4 | 19.2 | 8.9 | -5.7 | -7.4 | 60.4*
C[C@@H]1CN([C@H](C)CO)C(=O)c2cc(NS(=O)(=O)c3ccccc3)ccc2O[C@H]1CN(C)Cc1ccc(C(=O)Nc2ccccc2N)cc1 | . | 18.3 | . | 29.6 | -3.7 | .
Cc1cc(C)c2nc(SCC(=O)N3CC(=O)Nc4ccccc43)c(C#N)cc2c1 | 35.9 | 96.7* | 26.2 | . | . | -4.9
Cc1ccc(NC(=O)c2ccc(S(=O)(=O)N(C)c3ccccc3)cc2)cc1S(=O)(=O)N1CCOCC1 | 3.4 | 64.6* | 63.7 | 27.4 | 8.6 | 9.9
O=C1O[C@H](c2ccccc2)[C@H](c2ccccc2)N2[C@H]1[C@@H](C(=O)N1CCCCCCC1)[C@]1(C(=O)Nc3ccc(C#CC4=CCCCC4)cc31)[C@H]2c1ccc(OCCO)cc1 | . | 2.1 | . | -6.7 | . | .
COC(=O)c1sccc1N/N=C/c1cccc(OC)c1O | 15.3 | 6.8 | 19.9 | 32.4 | 77.4* | 11.1
O=C(OCc1ccccc1)c1ccc(NCc2cc(O)ccc2O)cc1 | 81.4* | 59.2 | 98.5* | 61.9* | 54.3* | -35.6
O=C(N/N=C/c1sc2ccccc2c1O)c1cccc2ccccc12 | 43.9 | 19.0 | 70.0 | . | -3.4 | 53.9*
C[C@@H]1CN([C@H](C)CO)C(=O)Cc2cc(NC(=O)Cc3cn(C)c4ccccc34)ccc2O[C@@H]1CN(C)S(=O)(=O)c1cn(C)cn1 | . | -0.8 | . | 7.5 | 7.1 | .
O=[N+]([O-])c1ccccc1/C=C/c1ccncc1 | . | -19.7 | . | -19.1 | . | .
COc1ccc(/C=N/Nc2nc(-c3ccc(C)cc3)c(NC(C)=O)s2)cc1OC | -9.5 | 15.3 | -9.0 | -6.5 | 8.7 | 5.0
CCC(=O)Nc1ccc(C(=O)OCc2ccccc2)cc1 | -62.0 | -86.1 | -5.1 | -23.7 | -32.5 | 0.0
Cc1ccc(S(=O)(=O)NC(C)c2ccccc2)cc1[N+](=O)[O-] (configuration not stated) | 0.9 | 16.7 | -15.2 | 2.4 | -15.6 | 50.4*
CC(C)c1ccc(/C=N/Nc2ccc(C(=O)O)cc2)cc1 | 68.5* | 81.7* | 28.5 | 74.7* | . | 3.5
COc1ccc(-c2noc(CCC(=O)O)n2)cc1 | -7.1 | 0.5 | -2.0 | . | 15.4 | -0.2
Cc1cc(C)c(C(=O)/C=C/c2ccc3c(c2)OCO3)c(=O)[nH]1 | 13.9 | -2.4 | -21.5 | -1.7 | 9.5 | 33.6
Cc1ccccc1S(=O)(=O)N(C)C[C@@H]1OCc2ccccc2-c2ccccc2C(=O)N([C@H](C)CO)C[C@H]1C | . | 3.8 | . | -5.8 | 13.6 | .
S=C(NCC1CCCCC1)Nc1ccc(Oc2ccccc2)cc1 | 7.9 | -13.3 | 26.3 | -6.3 | -1.1 | 47.7*
